Data as given in PubChem BioAssay AID2665 (Vanderbilt High Throughput Screening Facility, 2010).
Activity calls are given as the source filed them. How the calls were made is not given here.

How the values were obtained:
[1] = target: Muscarinic acetylcholine receptor M1 (Rattus norvegicus) (UniProt P08482); assay: M5 positive allosteric modulators, analog testing, SAR follow-up, CHO cells, calcium, ACh EC10, single 30 µM (AID 2665); conditions: rat M1 potentiation, CHO calcium; at 30 µM; stronger effect = higher value;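 further: 100% = response to a maximal acetylcholine concentration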
[2] = target: Muscarinic acetylcholine receptor M5 (Homo sapiens) (UniProt P08912); assay: as above; conditions: CHO hM5 calcium flux, ACh EC10 potentiation; at 30 µM; stronger effect = higher value
Muscarinic acetylcholine receptor M5 (Homo sapiens), sequence (P08912 whole entry, looked up): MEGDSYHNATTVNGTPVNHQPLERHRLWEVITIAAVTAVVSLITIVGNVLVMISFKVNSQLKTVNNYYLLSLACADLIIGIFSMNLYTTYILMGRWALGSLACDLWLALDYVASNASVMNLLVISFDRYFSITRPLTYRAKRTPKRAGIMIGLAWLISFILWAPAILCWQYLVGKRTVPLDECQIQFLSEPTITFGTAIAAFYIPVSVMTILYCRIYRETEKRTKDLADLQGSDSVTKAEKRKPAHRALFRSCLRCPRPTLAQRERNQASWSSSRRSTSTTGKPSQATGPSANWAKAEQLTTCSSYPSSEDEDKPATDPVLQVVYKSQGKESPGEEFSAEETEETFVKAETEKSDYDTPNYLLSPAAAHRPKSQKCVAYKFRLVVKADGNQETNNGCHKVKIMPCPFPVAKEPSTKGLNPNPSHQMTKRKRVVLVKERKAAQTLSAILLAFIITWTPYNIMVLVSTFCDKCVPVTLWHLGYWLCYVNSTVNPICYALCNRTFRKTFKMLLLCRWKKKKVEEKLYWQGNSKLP

O=C1C(=O)N(Cc2ccc(F)cc2F)c2ccc(F)cc21
% ACh max response [1]: 47.3% | % ACh max response [2]: 60.3% (active)

O=C1C(=O)N(Cc2ccc(Br)cc2F)c2ccc(F)cc21
% ACh max response [1]: 70.5% | % ACh max response [2]: 64% (active)

Cc1ccccc1CN1C(=O)C(=O)c2c(Cl)ccc(Cl)c21
% ACh max response [1]: 13.7% | % ACh max response [2]: 16.4% (inactive)

O=C1C(=O)N(Cc2ccccc2C(F)(F)F)c2ccc(F)cc21
% ACh max response [1]: 47.8% | % ACh max response [2]: 36.1% (active)

Cc1ccccc1CN1C(=O)C(=O)c2cc(Cl)ccc21
% ACh max response [1]: 27.6% | % ACh max response [2]: 47.3% (active)

O=C1C(=O)N(Cc2ccccc2C(F)(F)F)c2ccc(OC(F)(F)F)cc21
% ACh max response [1]: 22.6% | % ACh max response [2]: 56.5% (active)

O=C1C(=O)N(Cc2c(F)cccc2F)c2ccccc21
% ACh max response [1]: 36.6% | % ACh max response [2]: 17.4% (inactive)

O=C1C(=O)N(Cc2ccccc2F)c2c(F)cccc21
% ACh max response [1]: 42.7% | % ACh max response [2]: 42.4% (active)

COc1ccc(CN2C(=O)C(=O)c3cccc(F)c32)cc1
% ACh max response [1]: 54.6% | % ACh max response [2]: 44.4% (active)

O=C1C(=O)N(Cc2ccc(Br)cc2F)c2ccccc21
% ACh max response [1]: 49.2% | % ACh max response [2]: 48.5% (active)

O=C1C(=O)N(Cc2ccc(Br)cc2)c2ccc(OC(F)(F)F)cc21
% ACh max response [1]: 13.2% | % ACh max response [2]: 47.6% (active)

Cc1cccc2c1N(Cc1c(F)cccc1F)C(=O)C2=O
% ACh max response [1]: 17.3% | % ACh max response [2]: 14.4% (inactive)

COc1ccc(CN2C(=O)C(=O)c3cc(Cl)ccc32)cc1
% ACh max response [1]: 20.3% | % ACh max response [2]: 32.6% (inactive)

Cc1ccccc1CN1C(=O)C(=O)c2cc(OC(F)(F)F)ccc21
% ACh max response [1]: 26.2% | % ACh max response [2]: 60% (active)

COc1ccc(CN2C(=O)C(=O)c3cccc(Cl)c32)cc1
% ACh max response [1]: 49.4% | % ACh max response [2]: 30.3% (active)

COc1cccc(CN2C(=O)C(=O)c3cc(F)ccc32)c1
% ACh max response [1]: 32.3% | % ACh max response [2]: 41.6% (active)

Cc1cccc2c1N(Cc1ccc(F)cc1F)C(=O)C2=O
% ACh max response [1]: 32.6% | % ACh max response [2]: 33.8% (inactive)

COc1cccc(CN2C(=O)C(=O)c3cc(Cl)ccc32)c1
% ACh max response [1]: 16.9% | % ACh max response [2]: 27.9% (inactive)

O=C1C(=O)N(Cc2ccccc2C(F)(F)F)c2ccc(Cl)cc21
% ACh max response [1]: 29.6% | % ACh max response [2]: 48.4% (active)

O=C1C(=O)N(Cc2ccccc2F)c2c(Cl)cccc21
% ACh max response [1]: 50.4% | % ACh max response [2]: 49.5% (active)

O=C1C(=O)N(Cc2ccc(F)cc2F)c2c(Cl)cccc21
% ACh max response [1]: 64.6% | % ACh max response [2]: 61.6% (active)

COc1cccc(CN2C(=O)C(=O)c3ccccc32)c1
% ACh max response [1]: 19.4% | % ACh max response [2]: 28% (inactive)

O=C1C(=O)N(Cc2ccc(OC(F)(F)F)cc2)c2ccc(Cl)cc21
% ACh max response [1]: 31.3% | % ACh max response [2]: 47.1% (active)

O=C1C(=O)N(Cc2ccc(-c3ccc(F)nc3)cc2)c2ccccc21
% ACh max response [1]: 41% | % ACh max response [2]: 46% (active)

O=C1C(=O)N(Cc2ccc(Br)cc2)c2ccc(Cl)cc21
% ACh max response [1]: 26.1% | % ACh max response [2]: 32% (inactive)

O=C1C(=O)N(Cc2ccc(F)cc2F)c2ccc(OC(F)(F)F)cc21
% ACh max response [1]: 25.9% | % ACh max response [2]: 61.9% (active)

O=C1C(=O)N(Cc2ccccc2Cl)c2ccc(F)cc21
% ACh max response [1]: 41.4% | % ACh max response [2]: 39.9% (active)

COc1ccc(CN2C(=O)C(=O)c3c(Cl)ccc(Cl)c32)cc1
% ACh max response [1]: 18.6% | % ACh max response [2]: 11.7% (inactive)

O=C1C(=O)N(Cc2ccccc2C(F)(F)F)c2ccccc21
% ACh max response [1]: 37.9% | % ACh max response [2]: 40.2% (active)

O=C1C(=O)N(Cc2ccccc2Cl)c2c(F)cccc21
% ACh max response [1]: 18.5% | % ACh max response [2]: 20.3% (inactive)

Cc1ccc2c(c1)C(=O)C(=O)N2Cc1ccc(OC(F)(F)F)cc1
% ACh max response [1]: 13.8% | % ACh max response [2]: 18.9% (inactive)

O=C1C(=O)N(Cc2ccccc2Cl)c2ccc(OC(F)(F)F)cc21
% ACh max response [1]: 12.3% | % ACh max response [2]: 51.9% (active)

O=C1C(=O)N(Cc2ccc(OC(F)(F)F)cc2)c2ccc(F)cc21
% ACh max response [1]: 59.8% | % ACh max response [2]: 58.4% (active)

COc1cccc(CN2C(=O)C(=O)c3c(Cl)ccc(Cl)c32)c1
% ACh max response [1]: 13.3% | % ACh max response [2]: 35.1% (inactive)

Cc1ccc2c(c1)C(=O)C(=O)N2Cc1ccc(C(F)(F)F)cc1
% ACh max response [1]: 22.9% | % ACh max response [2]: 35.5% (inactive)

COc1ccc(CN2C(=O)C(=O)c3ccccc32)cc1
% ACh max response [1]: 43.6% | % ACh max response [2]: 29.2% (active)

O=C1C(=O)N(Cc2ccccc2Cl)c2ccccc21
% ACh max response [1]: 43.4% | % ACh max response [2]: 42% (active)
